This passage reports growth results from PubChem BioAssay (NCI).

Common to all, as to assay: NCI-60 one-dose screen, 48 h (100 = growth as untreated, 0 = no growth, -100 = all killed)
Conditions in all cases: 10 µM unless noted

Assay [1] deals with DU-145 prostate.
Assay [2] deals with K-562 leukemia.
In assay [3] the test system is MALME-3M melanoma.
In assay [4] the test system is MDA-MB-231 breast.
The test system of assay [5] is RXF 393 renal.
Assay [6] deals with SF-268 CNS.
The subject of assay [7] is SF-295 CNS.
Assay [8] concerns SF-539 CNS.
For assay [9], the system named is UACC-257 melanoma.
Assay [10] relates to M14 melanoma.
For assay [11], the system named is HCT-15 colon.
For assay [12], the system named is SNB-75 CNS.
Assay [13] relates to SNB-19 CNS.
The test system of assay [14] is U251 CNS.
Assay [15] relates to PC-3 prostate.
The subject of assay [16] is SK-MEL-5 melanoma.
Assay [17] concerns UACC-62 melanoma.
Assay [18] deals with LOX IMVI melanoma.
The test system of assay [19] is SK-MEL-28 melanoma.

Structures are written as SMILES. About 83,000 compounds went through this panel and 20% of them were active in at least one assay; those are over-represented in the sample as a whole.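 The test compound was applied at a single concentration to cells in 96-well plates for 48 hours, and percent growth was recorded.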 A number with no mark means an inactive call. The source made the active and inactive calls. How the source made its calls: active means growth percent below 10; inactive means the rest.

Consider `CCC1S/C(=N\N=C(/C)c2cccs2)N(c2ccccc2)C1=O` (stereo not given), for which the growth was 123% in assay [1]; 110% in [2]; 181% in assay [3]; 97.7% in assay [4]; 97.3% in assay [5]; 89.3% in [6]. For the same molecule, the growth in [7] was 123%; in assay [8], 124%; in [9] it was 97.5%; in assay [10], 141%; in assay [11], 99%; in [12], 110%. Also, the growth in assay [13] was 114%; in assay [14], 105%; in assay [15], 98.4%; in assay [16], 84.4%; in assay [17], 117%; in assay [18] it was 105%. For the same molecule, the growth in assay [19] is 118%.

With `COc1ccc(CNc2nc3ccccc3c3c(=O)c4ccccc4sc23)cc1OC`, the growth in assay [1] was 74%; in assay [2], 69.3%; in [3], 66.6%; in [4] it was 61.5%; in assay [5], 61%; in [6], 78.7%. Besides, the growth in assay [7] was 68.3%; in [8], 81%; in [9], 88.6%; in assay [10], 86.2%; in assay [11], 90.2%; in assay [12], 21.8%. The growth is 86.5% in assay [13]; 79.8% in assay [14]; 72.9% in assay [15]; 78% in assay [16]; 68.8% in assay [17]; 82.7% in assay [18]. Besides, in assay [19], the growth was 93.3%.

`Nc1nccc2c1ccn2-c1ccc(NC(=O)c2ccc(N3CCOCC3)c(C(F)(F)F)c2)cc1`: the growth in [1] is 48.3%; in assay [2], 1.22% (active); in [3], -18.1% (active); in assay [4], -3.15% (active); in assay [5], -77.4% (active); in assay [6] it was 18.2%. Further, the growth in [7] is -59.6% (active); in [8], 7.48% (active); in assay [9], 32.7%; in assay [10], -61.8% (active); in assay [11], 14.1%; in assay [12], 25.7%. Besides, the growth is 0.546% (active) in assay [13]; 12% in assay [14]; 10.4% in assay [15]; 6.43% (active) in [17]; -45.3% (active) in [18]; 48.9% in [19].

For the molecule `O=C(NCCNc1nccc(-c2c(-c3cccc(O)c3)nc3sccn23)n1)c1ccccc1`, the growth is 90.4% in assay [1]; 62.7% in assay [2]; 9.31% (active) in [3]; 80% in assay [4]; 62.6% in assay [5]; 80.7% in assay [6]. Besides, the growth in assay [7] is 67.4%; in [8] it was 73.2%; in [9] it was 11.3%; in assay [10], 15.3%; in assay [11], 88.4%; in [12], 54.4%. The growth was 91.1% in assay [13]; 61.9% in [14]; 68.5% in assay [15]; 40.2% in assay [16]; 0.903% (active) in [17]; 23.2% in [18]. Moreover, the growth in [19] is 37.8%.

Regarding `COc1cc(NC(C)CCCN2C(=O)c3ccccc3C2=O)c2ncccc2c1OC` (stereo not given), the growth in assay [1] was 104%; in assay [2], 71.3%; in [3], 74.1%; in assay [4], 90.2%; in [5] it was 95%; in assay [6] it was 108%. Further, the growth in assay [7] is 81.1%; in [8] it was 98.6%; in assay [9], 99.4%; in assay [10], 78.7%; in [11], 94.1%; in [12] it was 84.8%. Further, the growth was 94.1% in assay [13]; 107% in assay [14]; 71.3% in assay [15]; 90.1% in assay [17]; 79.2% in assay [18]; 105% in assay [19].

Turning to `CCCCCCCC(=O)SCC/C=C/[C@@H]1CC(=O)NCc2nc(cs2)C2=N[C@@](C)(CS2)C(=O)N[C@@H](C(C)C)C(=O)N1`, the growth is 10.9% in [1]; 6.8% (active) in assay [2]; 10.8% in assay [3]; 11.4% in assay [4]; -52.8% (active) in assay [5]; 18% in [6]. Besides, the growth in [7] is 2.96% (active); in assay [8] it was 25%; in [9], -19.6% (active); in assay [10], 15.5%; in assay [11], 61%; in [12] it was 35.8%. For the same molecule, the growth is 20.8% in [13]; -33.5% (active) in assay [14]; 19.6% in [15]; -21.3% (active) in assay [16]; -25% (active) in assay [17]; -91.8% (active) in [18]. The growth in [19] was 25.3%.

For `CNCCCOc1c(Br)cc(CCNC(=O)/C(Cc2ccc(OC)c(Br)c2)=N/O)cc1Br`, the growth was 61.2% in assay [1]; -21.6% (active) in assay [2]; 1.79% (active) in [3]; 26.8% in assay [4]; 45.3% in [5]; 53% in [6]. Moreover, the growth in assay [7] is 19.8%; in [8], 32.1%; in assay [9] it was 4.02% (active); in assay [10], -55.9% (active); in [11], 22.9%; in [12] it was 50.6%. Also, the growth is 50.3% in [13]; 27.5% in [14]; 34.5% in assay [15]; 38.9% in assay [16]; 9.73% (active) in assay [17]; -35.4% (active) in assay [18]. Moreover, the growth in assay [19] was -21.7% (active).

For the molecule `COc1ccc(-c2nn(-c3ccc(NC(=O)c4cc(C(F)(F)F)cc(C(F)(F)F)c4)cc3)cc2-c2ccncc2)cc1Cl`, the growth in assay [1] is 76.7%; in assay [2] it was 29%; in [3], 95.1%; in assay [4], 49.3%; in assay [5], -6.8% (active); in assay [6] it was 68.7%. For the same molecule, the growth is 33.1% in [7]; 67.7% in assay [8]; 78.8% in [9]; 40.1% in assay [10]; 46% in [11]; 72.5% in assay [12]. The growth in [13] was 85.7%; in assay [14], 52.7%; in assay [15] it was 45.1%; in [16], 69.1%; in [17] it was 55.6%; in [18], 46.4%. Further, the growth in assay [19] was 79.9%.
